Most compounds without a hit are left out; they make up all but 1.9% or so of the library.
GLD-1 RNA inh – GLD-1-TGE RNA interaction inhibition (C. elegans); AID 2280; Q17339; purified GLD-1 + fluorescein TGE RNA, fluorescence polarization; inhibition, % at 5.96 µM; 320,000 tested, 0.44% active;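 active = percent inhibition above a per-plate cutoff, the plate mean of test compounds plus 3 SD, cut at about 30% in these data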
LANA-H2B inh – blocks KSHV LANA binding to histone H2A/H2B; cell-free LANA-H2A/H2B peptide, fluorescence polarization; inhibition, % (no concentration beside the values); 320,000 tested, 0.6% active; AID 2629; in the data active = inhibition mostly above about 10%, no sharp cut-off; inactive = mostly below about 6.7%
MEX-5 binding – C. elegans MEX-5 TCR-2 RNA binding activity; Q9XUB2; MEX-5/FITC-TCR2 RNA binding, fluorescence polarization; hits give low values; activity score (negative = inhibition of binding), % at 10 µM; 300,000 tested, 0.38% active; AID 1832;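 active = inhibition past about -25% in most replicates, and total fluorescence under double the plate's negative control median, limit read from the data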
Yeast superoxide – lowers age-related superoxide in aged yeast cells. S. cerevisiae aged cells, superoxide DHE fluorescence; hits give low values. superoxide response (% of plate mean), % at 10 µM. 330,000 tested, 0.18% active. AID 2690;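 active = superoxide response under a set limit, about three screen SD below normal, cut at about 65% in these data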;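 note: yeast aged for seven days with compound at 30 °C before DHE staining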
MCL1 BIM primary – inhibitors of human MCL1 binding to BIM-BH3 peptide | Q07820 | GST-MCL1 / FITC-Bim-BH3 fluorescence polarization | inhibition, % at 10.9 µM | 320,000 tested, 0.68% active;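 active = inhibition above the mean inhibition of all tested compounds plus 3 SD, set per campaign, cut at about 40% in these data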;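 note: higher means more loss of mP so more displacement of Bim peptide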
Bcl-xL primary – inhibitors of human Bcl-xL. 320,000 tested, 0.7% active. Q07817. GST-Bcl-xL / FITC-Bim BH3 peptide fluorescence polarization. inhibition, % at 10.9 µM. AID 2129;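 active = inhibition above the mean of all tested compounds plus 3 SD, cutoff set per campaign, cut at about 30% in these data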;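 note: inhibitors lower millipolarization by displacing the labeled peptide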
Of the large screens only hits and unclear results are named; the others gave an inactive call.

COc1ccc2c(c1)c(=O)oc1cc(O)ccc12	none
O=C(NC(=S)Nc1ccc(Br)c(Cl)c1)C1CC1	none (no result: GLD-1 RNA inh, MCL1 BIM primary, Bcl-xL primary)
O=C1c2cccc3c([N+](=O)[O-])ccc(c23)C(=O)N1c1nccs1	Bcl-xL primary 31.4
O=C(CCNC(=O)N1CC(=O)Nc2ccccc21)Nc1cccc(Cl)c1	LANA-H2B inh 15
Cc1nn(C2CCS(=O)(=O)C2)c(C)c1CN(C)C(=O)c1ccccc1 (stereo unspecified)	none (no result: MEX-5 binding)
O=C(O)c1ccc(-n2c(-c3cc(-c4ccco4)[nH]n3)n[nH]c2=S)cc1	MEX-5 binding -91.6
CC1=C(C)CS(=O)N(S(=O)(=O)c2ccccc2)C1 (stereo unspecified)	LANA-H2B inh 14
COCc1ccc(C(=O)N2CCCC(Nc3ccc(F)c(F)c3)C2)s1 (stereo unspecified)	LANA-H2B inh 95
Cc1ccc(C)c(N2CCN(C(=O)c3ccc(N4CCCC4=O)cc3)CC2)c1	Bcl-xL primary 130
COC(=O)Cn1c(C)nc(=O)c(-c2ccccc2)c1C	LANA-H2B inh 15
O=S(=O)(NC1CCCCCC1)c1cccc2cccnc12	LANA-H2B inh 182
Nc1[nH]c2cc([N+](=O)[O-])ccc2c1-c1ccccn1	none
Cc1ccccc1-c1nn[nH]n1	none
CN(C)CCOc1ccccc1Cc1ccccc1	LANA-H2B inh 6.1
CCCOc1ccc(N2C(=O)CC(NCCc3ccc(S(N)(=O)=O)cc3)C2=O)cc1 (stereo unspecified)	none
CCCC1=NCCn2cccc21	Bcl-xL primary 33.2
COc1ccc(Cn2c(C)nc3c(c(=O)c4ccccc4n3C)c2=O)cc1	none
Cc1noc(C)c1NC(=O)N(C)C[C@H]1Oc2ccc(NS(=O)(=O)c3ccc(F)cc3)cc2C(=O)N([C@H](C)CO)C[C@@H]1C	none (no result: MEX-5 binding, MCL1 BIM primary, Bcl-xL primary)
CSc1nccc(Oc2cncc(Cl)c2)n1	LANA-H2B inh 11
CCc1nnc(NC(=O)c2oc3ccccc3c2COC(C)C)s1	none (no result: MEX-5 binding, MCL1 BIM primary, Bcl-xL primary)
C#CCN(CC=C)C(=O)c1ccc(OC2CCN(S(=O)(=O)N(C)C)CC2)cc1	none
Cc1noc2ncnc(SCc3ccc(C(F)(F)F)cc3)c12	none
COc1ccc(C(C(=O)NC(C)(C)C)N(CCC(C)C)C(=O)CCC(=O)Nc2cc(C)on2)cc1 (stereo unspecified)	LANA-H2B inh 19
O=C(Cc1cccs1)Nc1cccc(C(=O)Nc2ccc(C(=O)O)cc2)c1	LANA-H2B inh 51
CN1CCN(c2nc(-c3ccccc3)nc(-c3ccccc3)c2C#N)CC1	MEX-5 binding -26
O=C(NNC(=O)c1cc(-c2ccco2)nc2ccccc12)c1ccccc1	Bcl-xL primary 35
C=CCn1c(SCc2c(C)noc2C)nc2sc(C)c(C)c2c1=O	LANA-H2B inh 56
CNC(=O)c1cc(Oc2ccc(NC(=O)Nc3ccc(Cl)c(C(F)(F)F)c3)cc2)ccn1	none (no result: MEX-5 binding)
O=C(CN1CCN(c2ccccn2)CC1)NC1CCCC1	none
CC(C)NC(=O)c1nn2c(C(F)(F)F)cc(-c3ccco3)nc2c1Cl	LANA-H2B inh 43
CCN(CC)C(=O)CN1CCC(n2c(C)nc3cc(C(F)(F)F)ccc32)CC1	Bcl-xL primary 31
Cc1cc(C)n(Cc2ccc(C(=O)N/N=C/c3ccc(-c4ccc([N+](=O)[O-])cc4)o3)o2)n1	MCL1 BIM primary 43, Bcl-xL primary 50
COC(=O)CCCC1=CC2=CC(=O)C(C)(OC(=O)c3cnc4ccccc4n3)C(=O)C2=CO1 (stereo unspecified)	GLD-1 RNA inh 94, MEX-5 binding -67, MCL1 BIM primary 114, Bcl-xL primary 95
O=c1[nH]cnc2sc3c(c12)CCN(Cc1ccccc1)C3	Bcl-xL primary 33
Cc1ccc(-c2nnc(NC3CCCC3)s2)cc1	none
CCN(C[C@H]1N[C@@](C)(C(=O)OC)[C@H]2C(=O)N(C)C(=O)[C@@H]12)C(=O)Nc1ccc(OC)cc1	none (no result: MEX-5 binding, MCL1 BIM primary, Bcl-xL primary)
O=C(/C=C/c1ccccc1Cl)OCC(=O)c1ccc[nH]1	none (no result: MEX-5 binding)
COc1ccc(C(C)(C)C)cc1NC(=O)COc1ccc(-c2nnco2)cc1	none (no result: MEX-5 binding, MCL1 BIM primary, Bcl-xL primary)
Cc1nnc(NC(=O)CSc2nnc(Cc3cccn3C)n2-c2cccc(C)c2C)s1	Bcl-xL primary 104
O=C(c1ccccc1)c1ccc2nc(-c3ccco3)c(-c3ccco3)nc2c1	Bcl-xL primary 32
COc1ccccc1CN(C(=O)CCl)C(C(=O)NC1CCCCC1)c1ccncc1 (stereo unspecified)	Bcl-xL primary 30 (no result: MEX-5 binding)
C[C@@H]1CN([C@@H](C)CO)C(=O)c2cc(NC(=O)Nc3ccc(F)cc3)ccc2O[C@@H]1CN(C)Cc1ccc(Oc2ccccc2)cc1	none (no result: MEX-5 binding, MCL1 BIM primary, Bcl-xL primary)
CCOc1ccc2[nH]c(C)c(CN3CCOCC3)c(=O)c2c1	none
O=C(O)c1ccc2oc(=O)c(S(=O)(=O)c3ccccc3)cc2c1	none
Cc1noc(C)c1C(=O)N1CCCC(Nc2ccc(C(C)C)cc2)C1 (stereo unspecified)	LANA-H2B inh 21
COc1ccccc1/C=C(\C#N)C(=O)Nc1ccc(S(N)(=O)=O)cc1	none
CC1(C)Cc2c(sc3[nH]c(=S)n(Cc4ccco4)c(=O)c23)CO1	none
Cc1ccc(S(=O)(=O)CC(=O)c2cc3cccc(C)c3oc2=O)cc1	none
Cc1cc(NC(=O)CSc2nnc(-c3ccc(Br)o3)n2Cc2ccccc2)no1	LANA-H2B inh 12
O=C(O)c1cc(-c2ccc(/C=C3\NC(=O)N(c4ccccc4)C3=O)o2)ccc1Cl	none
CC(=O)c1cccc(NC(=O)CSc2ccc(-c3ccccn3)nn2)c1	none
Cc1ccc(C(=O)NC(=S)NNS(=O)(=O)c2ccc(C)cc2)cc1	none
COc1ccc(OC)c(NC(=O)C2CCN(S(=O)(=O)c3c(C)noc3C)CC2)c1	GLD-1 RNA inh 62.6
COc1cccc(CNC(=O)Cc2ccc(OC)c(S(=O)(=O)N3CCOCC3)c2)c1	none
CCOc1ccc(N2C(=O)S/C(=C\c3cccn3C)C2=O)cc1	LANA-H2B inh 20, MEX-5 binding -30
Cc1cccc(N=C2NC(=O)/C(=C3/C(=O)N(C)c4ccccc43)S2)c1C	Bcl-xL primary 50
Cc1cc(NC(=O)CSc2nc3c(c(=O)n2CCc2ccccc2)SC(C)C3)no1 (stereo unspecified)	Bcl-xL primary 31
O=C1CCc2cc(OCCCCc3nnnn3C3CCCCC3)ccc2N1	LANA-H2B inh 32.9
COCCCNc1oc(COc2ccc(Cl)cc2Cl)nc1C#N	none
Cc1ccccc1-n1c(=O)cc(NCC2CCCO2)[nH]c1=O (stereo unspecified)	Bcl-xL primary 35.8
